Screens from PubChem BioAssay.
This is a sample that favours compounds with a hit; in the whole collection about 27% have one here.
sEH inhibitor = soluble epoxide hydrolase inhibitors, primary screen, biochemical, human sEH. recombinant human sEH enzymatic activity assay. inhibition, % at 2 µM. 91,000 compounds, 0.34% hits; in the data active means inhibition above about 80%
CYP2C19 inh = blockers of cytochrome P450 2C19 activity – biochemical, luminescence, ADME assay, primary screen; 96,000 compounds, 21% hits; inhibition, % at 5 µM; CYP2C19 Supersomes, luciferin-H EGE luminescence, 30 min; P33261;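 active means CYP2C19 inhibition above a set limit at 5 µM in the primary screen, cut at about 50% in these data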;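 further: plate controls were negative control wells for no effect and 2.5 mM tranylcypromine positive control for full effect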
CYP2C19 act = human CYP2C19 activators, primary screen, biochemical, luminescence; Cytochrome P450 2C19 (Homo sapiens), P33261; recombinant CYP2C19, luciferin-H EGE luminescence; hits give high values; 0 = fully inhibited enzyme, 1 = untreated enzyme; activation factor at 5 µM; 96,000 tested, under 10 active;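 active means activation factor of at least 2 at 5 µM in the primary screen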;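 further: 0 = wells with 2.5 mM tranylcypromine and 1 = vehicle-only wells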
CYP2C9 activ = human CYP2C9 activators, primary screen, biochemical, luminescence; 96,000 compounds, 1.4% hits; recombinant CYP2C9, luciferin-H conversion; hits give high values; factor 1 = untreated enzyme, 0 = blocked; activation factor at 5 µM; AID 1024, 2008;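 active means activation factor of 2 or more for CYP2C9 at a 5 µM dose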;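 further: 0 = sulfaphenazole-blocked wells and 1 = vehicle-only wells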
Target sequence (P11712 whole entry, looked up): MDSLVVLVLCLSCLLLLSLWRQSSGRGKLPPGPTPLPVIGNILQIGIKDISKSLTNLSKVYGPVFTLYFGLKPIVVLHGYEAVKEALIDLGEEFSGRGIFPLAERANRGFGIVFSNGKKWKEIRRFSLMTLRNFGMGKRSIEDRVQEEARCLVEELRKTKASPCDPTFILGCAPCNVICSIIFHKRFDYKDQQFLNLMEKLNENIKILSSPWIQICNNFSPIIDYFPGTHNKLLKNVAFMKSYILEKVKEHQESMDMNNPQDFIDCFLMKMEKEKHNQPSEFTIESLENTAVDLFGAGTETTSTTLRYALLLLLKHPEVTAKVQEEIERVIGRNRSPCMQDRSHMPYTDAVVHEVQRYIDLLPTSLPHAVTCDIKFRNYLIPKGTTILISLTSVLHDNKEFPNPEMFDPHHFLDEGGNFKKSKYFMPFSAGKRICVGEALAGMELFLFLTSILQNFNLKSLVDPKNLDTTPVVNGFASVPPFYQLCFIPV
CYP2C9 inhib = blockers of cytochrome P450 2C9 activity – biochemical, luminescence, ADME assay, primary screen. P11712. CYP2C9 Supersomes, luciferin-H conversion. inhibition, % at 5 µM. 96,000 compounds, 20% hits. AID 777, 2007;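 active means blocking of liver enzyme CYP2C9 beyond about 50% at 5 µM, limit read from the data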
sEH act = soluble epoxide hydrolase activators, primary screen, biochemical, human sEH. 91,000 compounds, 0.04% hits. purified human sEH enzymatic activity, activator screen. AID 717, 2007. activation, % at 2 µM. Bifunctional epoxide hydrolase 2 (Homo sapiens), P34913; in the data active means activation above about 37%
Numbers without * were called inactive; nt = no result shown.

SMILES	sEH inhibitor	CYP2C19 inh	CYP2C19 act	CYP2C9 activ	CYP2C9 inhib	sEH act
C=CCOc1ccc2c(c1)C(=NO)c1cc(OCC=C)ccc1-2	8	33	0.7	0.2	82*	-6
COc1ccc(-c2csc(N(CC3CCCO3)C(=O)c3cccs3)n2)cc1 (stereo unspecified)	-1	88*	0.1	0.1	92*	1
C=CCNC(=S)NNC(=O)c1ccc(OC(C)C)cc1	-2	14	0.9	1	4	2
Cc1ccc(S(=O)(=O)N(CC(=O)NCc2ccco2)Cc2ccccc2F)cc1	-6	37	0.6	0.4	62*	3
Cc1nc2ncnn2c(C)c1CCC(=O)NCc1ccc2c(c1)OCO2	29	-4	1	1	2	-30
C=CCN1N=C(c2ccc(Cl)s2)CSC1=O	-4	72*	0.3	0.6	39	5
O=C(NC1CCCC1)C(c1ccncc1)N(Cc1cccs1)C(=O)c1csnn1 (stereo unspecified)	9	37	0.6	0.5	54*	-6
COc1ccccc1NC(=O)CN(c1ccc(C23CC4CC(CC(C4)C2)C3)cc1)S(C)(=O)=O	11	3	1	0.4	64*	-8
CCn1c(SCC(=O)c2[nH]c(C)c(C(C)=O)c2C)nnc1-c1ccncc1	1	66*	0.3	0.9	8	-3
CN1CC(c2ccccc2)C2(SC(=S)N(Cc3ccco3)C2=O)C12C(=O)Nc1ccccc12 (stereo unspecified)	7	96*	0	0	95*	-5
CCn1c(SCc2nc3ccccc3nc2C)nnc1-c1cccs1	-3	93*	0.1	1.1	-8	4
COc1cc(C)c(S(=O)(=O)Nc2ccccc2F)cc1C	7	88*	0.1	0.5	52*	-6
Cc1c(N=C/C=C2/N(C)c3ccccc3C2(C)C)c(=O)n(-c2ccccc2)n1C	4	nt	nt	nt	nt	0
COC(=O)[C@H](CC(C)C)NC(=O)NC1CCCCC1C (stereo partly specified)	-3	25	0.7	0.8	23	3
COC(=O)c1ccc(NCCc2csc(-c3ccc(C)cc3)n2)c([N+](=O)[O-])c1	-12	52*	0.5	0.4	60*	11
COC(=O)C1=NN(N=O)C2(CC(=O)N(c3cc(C)cc(C)c3)C2=O)C1 (stereo unspecified)	-12	6	0.9	0.9	11	9
COC(=O)c1sccc1NC(=O)c1ccoc1C	nt	11	0.9	1.1	-8	nt
COc1ccccc1NC(=O)N1CCN(c2ccccc2F)CC1	7	41	0.6	2.4*	-135	-4
Cc1ccc(C(=O)CSC2=C(C#N)C(c3ccco3)C3=C(CCCC3=O)N2)cc1 (stereo unspecified)	nt	88*	0.1	0.1	92*	nt
COCC(C)OC(=O)C(C#N)c1nc2ccccc2nc1N1CCN(Cc2ccccc2)CC1 (stereo unspecified)	-3	74*	0.3	0.1	90*	4
CC(C)NC(=O)c1cccc(Cn2cc(Cl)cn2)c1	9	5	0.9	0.7	26	-9
CC1(C)CC(NC(=O)COc2ccc3ccccc3c2)CC(C)(C)N1	6	14	0.9	0.8	18	-6
COc1ccc(-n2nnnc2-c2cnc(N3CCCC3)nc2C(F)(F)F)cc1	-11	88*	0.1	0.4	64*	11
CCn1c(=O)c(-[n+]2ccccc2)c(O)c2ccccc21	-11	2	1	1.2	-17	9
C[C@@]12CC(=O)NC1N(C(=O)c1cccc(C(F)(F)F)c1)C(c1ccccc1OC(=O)c1cccc(C(F)(F)F)c1)C2 (stereo partly specified)	-6	48	0.5	0.1	94*	5
SMILES	sEH inhibitor	CYP2C19 inh	CYP2C19 act	CYP2C9 activ	CYP2C9 inhib	sEH act
COC(=O)C1CCCN1C(=O)c1cccs1 (stereo unspecified)	7	17	0.8	0.8	16	-4
C=CCOC(=O)C1=C(C)NC(=S)NC1/C=C/c1ccccc1 (stereo unspecified)	-1	60*	0.4	0.4	65*	2
CCOC(=O)c1c(CC(C)C)csc1NC(C)=O	-6	44	0.6	0.4	62*	7
CCCOc1ccccc1C1NC(=O)NC(C)=C1C(=O)OCCOC(C)C (stereo unspecified)	nt	56*	0.4	0.5	53*	nt
N#Cc1ccc(-c2csc(NNC(=O)c3ccccc3)n2)cc1	-3	-14	1.1	1.2	-18	3
NC(=O)c1ccsc1NC(=O)c1nc(-c2ccccc2)n(-c2ccccc2)n1	nt	30	0.7	0.4	61*	nt
O=C(Cn1cc2c(n1)CCCC2)NC1CCCCCC1	nt	17	0.8	1	1	nt
COc1ccccc1N1CCN(C(=O)c2c(-c3ccccc3Cl)noc2C)CC1	nt	94*	0.1	0.3	65*	nt
O=C(c1ccc(S(=O)(=O)N2CCOCC2)cc1)N1CCCc2ccccc21	10	56*	0.4	0.7	28	-10
Cc1ccc(-n2ncc(C(=O)N3CCc4ccccc4C3)c2NC(=O)c2ccco2)cc1C	4	nt	nt	nt	nt	-2
Brc1[nH]nc2ccccc12	-7	10	0.9	1.1	-12	9
CCSc1nnc(-c2ccccc2NC(C)=O)c(=O)[nH]1	-7	-6	1.1	0.8	16	9
COc1ccc(CN2CCN(c3ncccn3)CC2)c(OC)c1	nt	45	0.5	0.9	7	nt
CC1CCC(NC(=O)c2ccc3nc[nH]c3c2)CC1 (stereo unspecified)	5	34	0.7	0.9	14	-4
CCOC(=O)c1cnn(-c2ncnc3c2cnn3Cc2ccccc2)c1N	-1	nt	nt	nt	nt	-1
NC(=O)c1ccsc1NC(=O)COc1ccccc1	6	44	0.6	0.4	65*	-8
Cc1cc(NC(=O)CSc2ncnc3ccccc23)no1	7	22	0.8	0.8	22	-8
CCSc1nc(O)c(CC)c(=O)n1C(C)CC (stereo unspecified)	-13	-4	1	1.1	-6	11
O=C(Nc1ccc(S(=O)(=O)N2CCCCCC2)cc1)C1CCCO1 (stereo unspecified)	6	16	0.8	0.6	38	-6
CC(=O)OC(C(=O)NCc1ccc(F)cc1)c1ccccn1 (stereo unspecified)	6	-8	1.1	1.2	-17	-6
CCn1c(CNc2ccc(Cl)cc2)nnc1SCc1ccc(Cl)cc1	-11	nt	nt	nt	nt	14
COc1ccc(C(=O)NCC(=O)NCC2COc3ccccc3O2)cc1 (stereo unspecified)	-4	44	0.6	0.6	43	6
Cc1cccc(N2CCN(C(=O)Cc3ccc(Br)cc3)CC2)c1C	-5	70*	0.3	0.7	31	6
O=C(Nc1ccccc1)N(Cc1ccc2c(c1)OCO2)Cc1nc2ccccc2c(=O)[nH]1	10	15	0.8	0.4	60*	-7
COc1ccccc1C(=O)Oc1ccc(C(C)C)cc1	-6	32	0.7	1	0	3
